# “And” between values parts separate entries of the source, which are not always exact repeats. Equal values may be shown once. The panel holds about 83,000 compounds, 20% with a hit somewhere; the sample as a whole holds those more often.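 Treatment: one concentration, 48 hours, 96-well format. Scoring: percent growth, with anything below 10 considered active.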 The source made the active and inactive calls.
# Tested on: MDA-MB-468 breast
# Assay: NCI-60 one-dose screen, 48 h (100 = growth as untreated, 0 = no growth, -100 = all killed)
smiles,measurement,setting,value
CCN(CC)CCN1CC(=O)Nc2cc(Cl)ccc21,growth,10 µM unless noted,98.7% (inactive)
Cn1cc(-c2nc(-c3c[nH]c4ccncc34)cs2)c2ccccc21,growth,10 µM unless noted,-12.2% (active)
CC1(CO)CCCC12OCCO2 (configuration not stated),growth,10 µM unless noted,102% (inactive)
COc1ccc2oc(=O)cc(C(c3ccc[nH]3)c3ccc[nH]3)c2c1,growth,10 µM unless noted,5.5% (active)
O=C(Nc1ccc(CN2CCOCC2)c(C(F)(F)F)c1)c1nc2ccc3[nH]ncc3c2c2c1CCCC2,growth,10 µM unless noted,97.2% (inactive)
O=C(N=Nc1c(O)[nH]c2ccccc12)Nc1ccc(Br)cc1,growth,10 µM unless noted,70.5% (inactive)
COc1ccc(Cn2cc3c(c2-c2cc(OC)c(OC)c(OC)c2)CCc2c(CO)noc2-3)cc1,growth,10 µM unless noted,-17.8% (active)
Cc1cccc[n+]1C1c2ccccc2-c2ccccc21,growth,10 µM unless noted,68.5% (inactive)
O=C1/C(=C\c2cccnc2)SC(=S)N1CCc1ccc(O)cc1,growth,10 µM unless noted,35.2% (inactive)
CCCCCCCCCCCC(=O)NCCCN(C)C,growth,10 µM unless noted,111% (inactive)
Nc1nc(SCc2cccc([N+](=O)[O-])c2)c2[nH]cnc2n1,growth,10 µM unless noted,64.5% (inactive)
Cc1ccc(NC(=O)c2ccc(CN3CCN(C)CC3)c(C(F)(F)F)c2)cc1Oc1ccc(-c2[nH]nc3ncnc(N)c23)cc1,growth,10 µM unless noted,117% (inactive)
COc1ccc(Cc2nnc(Nc3nc4ccccc4s3)s2)cc1,growth,10 µM unless noted,92.6% (inactive)
O=C1/C(=C\c2c[nH]c3ccccc23)c2ccccc2N1c1c(Cl)cccc1Cl,growth,10 µM unless noted,8.39% (active)
O=c1oc2c(cnc3ccccc32)cc1-c1ccsc1,growth,10 µM unless noted,85.5% (inactive)
C#CCNc1nc(NCCNC(=O)CCl)nc(N(C)CCCCc2ccccc2)n1,growth,10 µM unless noted,86% (inactive)
Clc1cc(Cl)c(OCC#CI)cc1Cl,growth,10 µM unless noted,-26% (active)
CN(C)CCn1c2ccc(Br)cc2c2nc3ccccc3nc21,growth,10 µM unless noted,13% (inactive)
O=C(/C=C/c1ccccn1)c1ccc(OCc2nnc(-c3ccc(Cl)cc3)o2)cc1,growth,10 µM unless noted,-37.7% (active)
CC(C)C/C(=N\NC(=O)c1ccncc1)c1cc(Cl)ccc1O,growth,10 µM unless noted,-1.67% (active)
CCOC(=O)CC(=O)OC,growth,10 µM unless noted,102% (inactive)
CCCCCC(C)(O)C(C(=O)O)c1ccccc1 (configuration not stated),growth,10 µM unless noted,108% (inactive)
CSC(SC)=C(C#N)c1nc2ccccc2s1,growth,10 µM unless noted,43.8% (inactive)
COc1cc(C2CC(=O)Nc3c2cc(Br)c2ccccc32)cc(Br)c1OC (configuration not stated),growth,10 µM unless noted,3.67% (active)
CSc1ncccc1C(=O)OCC(=O)Nc1oc(C)c2c(C)n[nH]c(=O)c12,growth,10 µM unless noted,98% (inactive)
COC(=O)[C@H]1[C@H](OC)[C@@H](OC(=O)/C=C/c2ccncc2)CC2CN3CCc4c([nH]c5cc(OC)ccc45)[C@@H]3C[C@@H]21 (some centres not stated),growth,10 µM unless noted,53.6% (inactive)
C=CCn1c(C)nc2ccc(Nc3nc(Nc4ccc5nc(C)n(CC=C)c5c4)c4ccccc4n3)cc21,growth,10 µM unless noted,-92.8% (active)
CCN(CC)CC(C)(C)C(=O)/C=C/c1ccccc1,growth,10 µM unless noted,-15.2% (active)
Nc1ccccc1-c1cc2c(c3c1[nH]c1ccccc13)CCCCC2,growth,10 µM unless noted,98.2% (inactive)
NC(=S)Nc1ccc2c(c1)Cc1ccccc1-2,growth,10 µM unless noted,69.4% (inactive)
C/C(=N\NC(=O)c1ccccc1O)c1cccc(/C(C)=N/NC(=O)c2ccccc2O)n1,growth,10 µM unless noted,23.9% (inactive)
CCC(C)[C@H](NC(=O)Nc1cc(C(F)(F)F)cc(C(F)(F)F)c1)C(=O)N[C@@H](Cc1cn(C)cn1)C(=O)OC (some centres not stated),growth,10 µM unless noted,-74.1% [100 µM] (active)
CS(=O)c1nccc(-c2c(-c3ccc(F)c(OCc4ccccc4)c3)nc3sccn23)n1 (configuration not stated),growth,10 µM unless noted,-19.4% (active)
CC1=CC(=O)C=CC1=Nc1ccc(N(C)C)cc1,growth,10 µM unless noted,48.8% (inactive) and -87.8% (active)
CC(=[N-])N1CCC[C@@H](Nc2c3ccccc3nc3ccccc23)C1.[Cl][Pt].[NH-]CCC[NH-],growth,10 µM unless noted,-10.4% (active)
C[C@@H](Nc1ncnc2ccc(-c3cnc(Cl)c(NS(C)(=O)=O)c3)cc12)c1ccccc1,growth,10 µM unless noted,30.8% (inactive)
COc1ccc(-c2cc(C(=O)N3N=C(c4ccc(N)cc4)CC3c3ccc(OC)cc3)c3cc(OC)ccc3n2)cc1 (configuration not stated),growth,10 µM unless noted,37.6% (inactive)
Cc1cc2nc3c4cccc(O)c4n(CCN(C)C)c3nc2cc1C,growth,10 µM unless noted,0.835% (active)
Clc1ccc(C2=NN=C3C(Cc4ccccc4)=Nc4ccccc4N3C2)cc1,growth,10 µM unless noted,84.7% (inactive)
N#C/C(=C\c1ccc(-c2cc(C(F)(F)F)ccc2Cl)o1)c1nc(-c2ccco2)cs1,growth,10 µM unless noted,-3.16% (active)
COc1ccc(/C=N/NC(N)=S)cc1,growth,10 µM unless noted,82.6% (inactive)
Cc1cc(Cl)c2c(N(C)C)cccc2n1,growth,10 µM unless noted,77.4% (inactive)
COC(=O)c1ccc2[nH]c(O)c(C(=Nc3ccc(N(C)C(=O)CN4CCN(C)CC4)cc3)c3ccc4c(c3)OCO4)c2c1,growth,10 µM unless noted,38.3% (inactive)
Cn1ccc(=Nc2ccc(NC(=O)c3ccc(N=c4ccn(C)c5ccc([N+](=O)[O-])cc45)cc3)cc2)cc1,growth,10 µM unless noted,-2.24% (active)
O=c1ccn2c(n1)OC1CC2OC1COC(c1ccccc1)(c1ccccc1)c1ccccc1 (configuration not stated),growth,10 µM,102% (inactive)
same,growth,100 µM,56.9% (inactive)
COc1ccc(-c2cscc2N)cc1,growth,10 µM,96.4% (inactive)
same,growth,100 µM,38.7% (inactive)
O=C(O)c1sccc1O,growth,10 µM,76.3% (inactive)
same,growth,100 µM,10.8% (inactive)
COc1ccc(C(=O)/C=C/c2ccc(OCc3ccc(Cl)cc3)cc2)cc1OC,growth,10 µM,83.3% (inactive)
same,growth,100 µM,27.8% (inactive)
COc1ccc(Cl)cc1C(=O)NCCc1ccc(S(=O)(=O)NC(=O)NC2CCCCC2)cc1,growth,10 µM,103% (inactive) and 118% (inactive)
same,growth,100 µM,63.2% (inactive)
CN(C)CCNc1ncc(F)c(-c2cnc3cc(-c4cnn(C)c4)ccn23)n1,growth,0.005 µM,103% (inactive)
same,growth,30 µM,84.5% (inactive)
CS/C(=C\c1ccc(C(=O)c2ccc(C)cc2)n1C)S(C)=O (configuration not stated),growth,10 µM,86.1% (inactive)
same,growth,100 µM,30.8% (inactive)
O=c1[nH]cc(F)c(=O)[nH]1,growth,10 µM,64.4% (inactive)
same,growth,50 µM,58.6% (inactive)
CC[C@@H](C)/C=C(C)/C=C/C(O)=C1\C(=O)N[C@@H](Cc2ccc(OC(=O)[C@@](OC)(c3ccccc3)C(F)(F)F)cc2)C1=O,growth,10 µM unless noted,110% (inactive)
CCCCCCCCCCCCCCCc1ccc(Cl)c(O)c1Cl (tested in a mixture with another compound),growth,0.25 µM,8.94% (active)
same,growth,10 µM,103% (inactive)
CC(C)(C)c1cc(NC(=O)Cc2ccc(-c3cnc4cc(-c5cnn(CCN6CCOCC6)c5)ccc4n3)cc2)no1,growth,10 µM,22.2% (inactive)
same,growth,30 µM,-1.53% (active)
NC(=O)c1c(NC(=O)c2cccs2)sc2c1CCC(=O)C2,growth,10 µM unless noted,65.2% (inactive)
CC#C[C@]1(O)CC[C@H]2[C@@H]3CCC4=CC(=O)CCC4=C3[C@@H](c3ccc4c(c3)OCO4)C[C@@]21C,growth,10 µM,66.6% (inactive)
same,growth,100 µM,-15.2% (active)
CC1(C)OB(c2ccc(Cn3cc(F)c(=O)[nH]c3=O)cc2)OC1(C)C,growth,10 µM,105% (inactive)
same,growth,50 µM,13% (inactive)
CC(=O)/C=C/c1ccc(N(C)Cc2ccc(C(C)(C)C)cc2)cc1,growth,10 µM,86% (inactive)
same,growth,100 µM,-71.8% (active)
COc1cccc2c1C(=O)c1c(O)c3c(c(O)c1C2=O)C[C@@](O)(C(=O)CO)C[C@@H]3OC1CC(N)C(O)C(C)O1 (some centres not stated),growth,0.0025 µM,95.2% (inactive)
same,growth,2.5 µM,10.4% (inactive)
O=C(/C=C/c1cccc(Oc2ccc(Cl)cc2)c1)c1ccccc1,growth,10 µM,110% (inactive)
same,growth,100 µM,-36.3% (active)
O=S(=O)(N=C1C(Cl)=C(Cl)C(=NS(=O)(=O)c2ccccc2)C(Cl)=C1Cl)c1ccccc1,growth,10 µM unless noted,70.3% (inactive)
O=C(O)c1c(Cl)c(Cl)c(Cl)c(Cl)c1-c1c2cc(I)c(=O)c(I)c-2oc2c(I)c(O)c(I)cc12,growth,10 µM,115% (inactive) and 111% (inactive) and 77.5% (inactive)
same,growth,100 µM,-39.6% (active)
CN(C)c1cnccn1,growth,10 µM unless noted,56.1% (inactive)
CC(=O)/C=C/c1ccc(N(CCO)Cc2ccc(C(C)(C)C)cc2)cc1,growth,10 µM,73.8% (inactive)
same,growth,100 µM,-71% (active)
C=C(C)[C@@H]1CC[C@]2(C(=O)N3CCN(C)CC3)CC[C@]3(C)[C@H](CC[C@@H]4[C@@]5(C)CC(=C/c6ccncc6)/C(=N/O)C(C)(C)[C@@H]5CC[C@]43C)[C@@H]12,growth,10 µM unless noted,62.2% (inactive)
CN1CCN(Cc2ccc(NC(=O)c3cncc(C#Cc4cnn5ccccc45)c3)cc2C(F)(F)F)CC1,growth,10 µM unless noted,-36.1% (active)
O=c1ccn(C2CC(O)C(COC(c3ccccc3)(c3ccccc3)c3ccccc3)O2)c(=O)[nH]1 (configuration not stated),growth,10 µM,101% (inactive)
same,growth,100 µM,41.5% (inactive)
Cc1[nH]c(-c2nc3ccccc3[nH]2)c(C)c1C(=O)NC(C)C1CCCCC1 (configuration not stated),growth,10 µM,59.8% (inactive)
same,growth,100 µM,-87.1% (active)
CCN(Cc1ccccc1)c1ccc(/C=C2\COc3ccccc3C2=O)cc1,growth,10 µM,118% (inactive)
same,growth,100 µM,7.2% (active)
C#CCOc1ccc(/C=N\Nc2nc(-c3ccc(C)cc3)cs2)cc1OC,growth,10 µM unless noted,70.7% (inactive)
CC(=O)/C=C/c1ccc(OCc2ccc(C(C)(C)C)cc2)cc1,growth,10 µM,47.7% (inactive)
same,growth,100 µM,-0.894% (active)
CN(C)C(=O)c1ccc(SC(=S)NCc2ccccc2)cc1,growth,10 µM,93.9% (inactive)
same,growth,100 µM,-27.4% (active)
CC(=O)/C=C/c1ccc(OCc2ccc(Cl)cc2)cc1,growth,10 µM,109% (inactive)
same,growth,100 µM,1.46% (active)
Cc1cc(NCCCCNc2ccnc3cc(Cl)ccc23)nc(Nc2ccc(C(=O)N3CCCCC3)cc2)n1,growth,10 µM unless noted,-42.3% (active)
CC(=O)[C@@H]1CC[C@]2(COS(=O)(=O)c3ccc(C)cc3)CC[C@]3(C)[C@H](CC[C@@H]4[C@@]5(C)CCCNC(C)(C)[C@@H]5CC[C@]43C)[C@@H]12,growth,10 µM unless noted,20.2% (inactive)
COC(=O)c1ccc2oc(NC(=O)c3ccc(N4CCOCC4)c([N+](=O)[O-])c3)nc2c1,growth,10 µM unless noted,113% (inactive)
O=C(Nc1cccc(Br)c1)Oc1cccc2cccnc12,growth,10 µM,103% (inactive)
same,growth,100 µM,-8.71% (active)

# From PubChem BioAssay (NCI)
